Results on twelve compounds are retold here after PubChem BioAssay (NCATS).

Inconclusive results are not listed. Calls of active or inactive are those of the source. Unless noted, calls come from the whole dose curve; as a rule, active = well fitted curve in the direction sought with a large enough effect; inconclusive = small, poorly fitted or top-dose-only effect, or another doubt; inactive = no such curve, though single readings can be large; an effect the other way counts as inactive or inconclusive.

Experiment [1] in a line: qHTS to identify inhibitors of the type 1 interferon - major histocompatibility complex class I in skeletal muscle: primary screen against the NCATS Pharmaceutical Collection (AID 1347407).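 Note: luminescence of HiBiT knocked into endogenous HLA-B as interferon-induced MHC class I level.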 The essentials: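 HLA-B HiBiT myoblasts, dexamethasone-free growth medium + 4 ng/ml IFN-b; compounds pinned 1 h after seeding, […] from 46 uM; 24 h, 37 C, 5% CO2; lytic HiBiT detection, 10 min RT, luminescence.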
(In general: qHTS replaces the single test concentration by a dilution series.)

Experiment [2] deals with Protein phosphatase 1D (Homo sapiens) (UniProt O15297). The experiment in a line: RapidFire Mass Spectrometry qHTS Assay for Modulators of WT P53-Induced Phosphatase 1 (WIP1) (AID 1347424). Note: series mostly up to about 63 µM. The method in brief:
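RapidFire MS readout of dephosphorylated VEPPL-S-QETFS product, with 1 uM isotope-labelled peptide standard. Reaction: 10 nM WIP1, 2 uM phosphopeptide substrate, 5 min, room temperature, after 1 h compound preincubation; stopped with 0.5% formic acid.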

Experiment [3] shares this target. The experiment in a line: Rhodamine-PBP qHTS Assay for Modulators of WT P53-Induced Phosphatase 1 (WIP1) (AID 1347425). The method in brief: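 5 nM WIP1 + 10 uM Rh-PBP, 50 mM Tris pH 7.5, 30 mM MgCl2, 1 mM TCEP, 0.1 mM EGTA, BSA; cpds pinned, 1 hr RT; + 10 uM phosphopeptide; fluorescence 1-min reads x 11 min; delta = f1 - f0.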
The nature of experiment [4]: Primary qHTS for inhibitors of SARS-S pseudo-typed particle cell entry (AID 1479145; calls by dose curve; note: nearly all actives have a fitted effect of over 45% in size; note: potency is the fitted concentration of half-maximal effect).
The nature of experiment [5]: Primary qHTS for Huh7 cytotoxicity: counterscreen for inhibitors of MERS-S pseudotyped particle cell entry (AID 1479147; calls by dose curve; note: potency is the fitted concentration of half-maximal effect).
Experiment [6] can be described thus: Primary qHTS for inhibitors of MERS-S pseudo-typed particle cell entry (AID 1479149; calls by dose curve; note: nearly all actives have a fitted effect of over 60% in size).
Experiment [7] in a line: Primary qHTS for Vero E6 cytotoxicity: counterscreen for inhibitors of SARS-S pseudo-typed particle cell entry (AID 1479150; calls by dose curve; note: potency is the fitted concentration of half-maximal effect).
A short description of experiment [8]: Primary qHTS for inhibitors of La Crosse Virus (LACV) - induced cell death in SH-SY5Y cells (AID 1508616).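 Note: top concentration of the series differs between compounds; higher means more rescue of cells from virus-induced death.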 The essentials:
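Cytopathicity rescue screen: compounds pinned onto SH-SY5Y cells, which are then infected with LACV (MOI 0.01) and held 6 days at 37C. Percent activity is scaled between infected DMSO control and uninfected DMSO control.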

Experiment [9] has as its target Calcium and integrin-binding protein 1 (Homo sapiens) (UniProt Q99828). The experiment in a line: Primary qHTS for Identification of Calcium Integrin Binding Protein 1 (CIB1) Competitor (AID 1508620). Note: potency is the fitted concentration of half-maximal effect. The essentials:
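Fluorescence polarization competition: GST-tagged CIB1 (1 uM final) preincubated with compound 15 min at room temperature, then FITC-labelled alphaIIb peptide (100 nM final) added. After 15 min at room temperature, polarization read at Ex 480/Em 540.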

Experiment [10] in a line: qHTS to identify inhibitors of the type 1 interferon - major histocompatibility complex class I in skeletal muscle: primary screen against the NCATS Mechanism Interrogation Plate v5.0 (MIPE) Libary (AID 1347411). Note: nearly all actives have a fitted effect of over 65% in size. The method in brief: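 HLA-B HiBit myoblasts, dexamethasone-free medium + 4 ng/ml IFN-b, 24 h compound, 11-pt 1:3 from 46 uM final. Readout: Nano-Glo HiBiT lytic luminescence after 10 min lysis, RT.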

The nature of experiment [11]: qHTS to identify inhibitors of the type 1 interferon - major histocompatibility complex class I in skeletal muscle: primary screen against the NCATS LOPAC collection (AID 1347405).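 Note: human myoblasts with HiBiT tag on endogenous HLA-B stimulated by IFN-beta; lytic HiBiT luminescence reporting HLA-B protein level.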 The essentials:
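HLA-B HiBiT myoblasts, IFN-b 4 ng/ml, dexamethasone-free medium; compounds 7-pt 1:4.3 titration, top 46 uM final; 24 h at 37 C; Nano-Glo HiBiT lytic reagent, 10 min RT, luminescence.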

Experiment [12] in a line: qHTS for inhibitors of adenylyl cyclases using a fission yeast platform: a pilot screen against the NCATS LOPAC library (AID 1347410). The method in brief:
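Read-out: fbp1-GFP fluorescence by laser scanning cytometry (488 nm laser), a gain of signal when AC/cAMP-PKA signalling is inhibited. Strain CHP2027 expressing AC9, GNAS and PDE4D2; compounds at up to 57 µM; 18 h, 30C.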

The nature of experiment [13]: Validation qHTS assay for inhibitors of Activation Induced Cytidine Deaminase (AID): UDG Counterscreen signal (AID 1347427). The method in brief:
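Fluorescence at 560 nm excitation, 665 nm emission reports UDG signal after 250 mM NaOH (2x) addition and 30 min. Enzymes (AID 1 uM, UDG 2 U/mL, at 4/3x) preincubated 10 min with compound, then 4 h with 4x 250 nM DJC20/DJC23 substrate at room temperature.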

The target of experiment [14] is Single-stranded DNA cytosine deaminase (Homo sapiens) (UniProt Q9GZX7). Nature of the experiment: Validation qHTS assay for inhibitors of Activation Induced Cytidine Deaminase (AID): AID signal (AID 1347429). The method in brief:
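AID+UDG coupled FRET deamination; cpds up to 114 uM final; DJC20/DJC23 substrate, 4 hr RT; NaOH stop, 30 min RT; read Ex 540/Em 590.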

The target of experiment [15] is Calcium and integrin-binding protein 1 (Homo sapiens) (UniProt Q99828). The experiment in a line: Validation qHTS for Identification of Calcium Integrin Binding protein 1 (CIB1) Competitor (AID 1508618). The method in brief:
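Displacement of FITC-alphaIIb peptide (100 nM) from CIB1-GST (1 uM) is monitored by polarization in quantitative HTS format; buffer carries 5 mM CaCl2 and 125 mM NaCl at pH 7.4, incubations are at room temperature.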

Calcium and integrin-binding protein 1 (Homo sapiens), sequence (Q99828 whole entry, looked up): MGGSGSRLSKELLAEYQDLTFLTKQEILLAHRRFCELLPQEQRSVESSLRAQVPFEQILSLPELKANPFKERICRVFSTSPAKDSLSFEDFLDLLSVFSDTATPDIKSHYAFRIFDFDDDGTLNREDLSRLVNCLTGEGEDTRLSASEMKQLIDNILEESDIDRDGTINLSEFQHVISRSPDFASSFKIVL
Protein phosphatase 1D (Homo sapiens), sequence (O15297 whole entry, looked up): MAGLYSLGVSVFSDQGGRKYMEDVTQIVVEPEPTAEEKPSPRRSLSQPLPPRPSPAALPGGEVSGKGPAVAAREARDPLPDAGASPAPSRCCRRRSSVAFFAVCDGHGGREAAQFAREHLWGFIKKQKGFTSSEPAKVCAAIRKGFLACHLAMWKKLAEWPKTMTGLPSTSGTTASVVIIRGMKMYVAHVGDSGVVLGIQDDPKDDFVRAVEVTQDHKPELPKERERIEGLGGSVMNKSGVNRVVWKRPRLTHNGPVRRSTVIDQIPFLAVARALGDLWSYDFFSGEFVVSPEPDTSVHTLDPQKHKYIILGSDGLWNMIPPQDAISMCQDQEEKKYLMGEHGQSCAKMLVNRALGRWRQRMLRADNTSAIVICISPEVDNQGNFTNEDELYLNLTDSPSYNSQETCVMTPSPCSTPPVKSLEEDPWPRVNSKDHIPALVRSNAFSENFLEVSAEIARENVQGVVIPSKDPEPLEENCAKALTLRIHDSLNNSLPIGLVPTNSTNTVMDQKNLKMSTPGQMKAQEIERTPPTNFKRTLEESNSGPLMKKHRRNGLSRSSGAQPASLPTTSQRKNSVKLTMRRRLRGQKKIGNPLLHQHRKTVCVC
Single-stranded DNA cytosine deaminase (Homo sapiens), sequence (Q9GZX7 whole entry, looked up): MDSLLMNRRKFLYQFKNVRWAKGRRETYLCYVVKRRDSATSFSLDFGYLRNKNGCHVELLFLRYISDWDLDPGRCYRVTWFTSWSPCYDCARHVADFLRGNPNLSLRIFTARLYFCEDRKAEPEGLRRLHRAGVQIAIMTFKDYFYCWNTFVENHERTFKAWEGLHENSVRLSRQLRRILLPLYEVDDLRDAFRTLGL

As to `COc1ccc(CN2CCNCC2)c(OC)c1OC`, the Potency result in experiment [1], in experiment [2], in [4], in experiment [5], in [6] and in experiment [7] was “inactive” each time. In [9], the Potency entry is “inactive”. The compound was called inactive in [3] and in experiment [8].

In the case of `C[N+]1(C)[C@@H]2CC[C@H]1CC(OC(=O)C(CO)c1ccccc1)C2` (some centres undefined), the Potency result in experiment [1], in [2], in [4], in experiment [5], in [6] and in experiment [7] was “inactive” each time. The Potency result in experiment [9] is “inactive”. Further, in [3], the compound was called inactive.

For `Cc1ccc(N=CN(C)C=Nc2ccc(C)cc2C)c(C)c1`, the Potency entry in experiment [1], in experiment [2], in experiment [4], in [5], in experiment [6] and in [7] was “inactive” each time. For the same compound, in experiment [9], the Potency entry is “inactive”. Besides, the result in [3] and in experiment [8] was inactive.

For `CCC1(c2cccc(O)c2)CCCCN(C)C1` (centres undefined), the Potency entry in [1], in experiment [2], in experiment [4], in experiment [5], in experiment [6] and in experiment [7] was “inactive” in each case. Besides, the Potency entry in experiment [9] is “inactive”. For the same compound, in experiment [3], the result was inactive.

Take `CN(C)C(=S)SSC(=S)N(C)C`: the Potency entry in experiment [1], in [2] and in experiment [6] was “inactive” in each case. In experiment [3], the outcome was inactive. Also, the Potency in [4] was 708 nM (active); in experiment [5], 891 nM (active); in [7], 891 nM (active); in experiment [9], 39800 nM (active).

In the case of `C[C@]12CC[C@H](O)CC1=CC[C@@H]1[C@@H]2CC[C@]2(C)C(=O)CC[C@@H]12`, the Potency entry in experiment [1], in experiment [10], in experiment [2], in [4], in [5] and in experiment [6] was “inactive” throughout. For the same compound, the Potency entry in [7] and in [9] was “inactive” in each case. In addition, the outcome in experiment [3] was inactive.

On to `C=CCN1CC[C@]23CCCC[C@H]2[C@H]1Cc1ccc(O)cc13`, for which the Potency result in experiment [1], in [2], in [4], in [5], in experiment [7] and in experiment [9] was “inactive” throughout. Besides, the result in experiment [3] and in experiment [8] was inactive.

As to `CC(CC(C(N)=O)(c1ccccc1)c1ccccc1)N(C)C` (centres undefined), the Potency entry in experiment [1], in experiment [2], in experiment [4], in experiment [5], in [6] and in experiment [7] was “inactive” in each case. Also, in experiment [9], the Potency result was “inactive”. For the same compound, the compound was classed as inactive in experiment [3] and in [8].

Turning to `C[C@@H]1CC[C@H]2[C@@H](C)C(=O)O[C@@H]3O[C@@]4(C)CC[C@@H]1[C@]32OO4`, the Potency result in experiment [1], in experiment [10], in [2] and in [9] was “inactive” each time. Besides, the outcome in [3] and in [8] was inactive.

Turning to `CN(C)C(=O)Oc1cc(OC(=O)N(C)C)cc(C(O)CNC(C)(C)C)c1` (centres undefined), the Potency result in [1], in experiment [2], in experiment [4], in experiment [5], in experiment [6] and in experiment [7] was “inactive” each time. Also, the Potency result in experiment [9] is “inactive”. Moreover, the outcome in experiment [3] and in [8] was inactive.

For `CC(C)(O)C(Cl)(Cl)Cl`, the Potency entry in experiment [1], in experiment [2], in experiment [4], in experiment [5], in [6] and in experiment [7] was “inactive” each time. The Potency result in [9] is “inactive”. Besides, the result in experiment [3] was inactive.

Consider `NC(=O)CN1CCCC1=O`, for which the compound was classed as inactive in [11], in experiment [12], in [3], in experiment [13], in experiment [14] and in experiment [8]. Further, the result in [15] was inactive. Besides, the Potency entry in experiment [1], in [2], in experiment [5], in [6], in experiment [7] and in experiment [9] was “inactive” throughout.
